# Key:
# Settings in all cases: concentration: 1 μM, replicates: in singlicate; n = 1
# EIF2AK1 = tested on: EIF2AK1
# EPHA1 = tested on: EPHA1
# EPHA2 = tested on: EPHA2
# EPHA3 = tested on: EPHA3
# EPHA4 = tested on: EPHA4
# EPHA5 = tested on: EPHA5
# EPHA6 = tested on: EPHA6
# EPHA7 = tested on: EPHA7
# EPHA8 = tested on: EPHA8
# EPHB1 = tested on: EPHB1
# EPHB2 = tested on: EPHB2
# EPHB3 = tested on: EPHB3
# EPHB4 = tested on: EPHB4
# EPHB6 = tested on: EPHB6
# ERBB2 = tested on: ERBB2
# ERBB3 = tested on: ERBB3
# ERBB4 = tested on: ERBB4
# ERK1 = tested on: T1, ERK1
# T1 construct: gene MAPK3
# ERK2 = tested on: T2, ERK2
# T2 construct: gene MAPK1
# ERK3 = tested on: T3, ERK3
# T3 construct: gene MAPK6
# 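Also: KINOMEscan kinase panel screen.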
SMILES,%Inh (EIF2AK1),%Inh (EPHA1),%Inh (EPHA2),%Inh (EPHA3),%Inh (EPHA4),%Inh (EPHA5),%Inh (EPHA6),%Inh (EPHA7),%Inh (EPHA8),%Inh (EPHB1),%Inh (EPHB2),%Inh (EPHB3),%Inh (EPHB4),%Inh (EPHB6),%Inh (ERBB2),%Inh (ERBB3),%Inh (ERBB4),%Inh (ERK1),%Inh (ERK2),%Inh (ERK3)
Cl.Cn1ccc(-c2cccc(Nc3ccnc4cc(-c5nccs5)ccc34)c2)n1 [GW525701],0%,25%,0%,100%,0%,0%,0%,6%,7%,14%,0%,9%,47%,94.2%,53%,64%,45%,0%,0%,0%
FC(F)(F)c1cc(Nc2nccc(-c3c(-c4ccc(Cl)cc4)nn4ncccc34)n2)ccc1Cl [GW829351],0%,0%,0%,0%,4%,0%,0%,0%,3%,0%,0%,0%,0%,0%,0%,0%,45%,0%,0%,0%
Cc1ccc(NC(=O)c2cccc(C#N)c2)cc1-c1ccc(C(=O)Nc2ccncc2)cc1 [GSK1398463],7%,12%,30%,13%,43%,0%,34%,12%,46%,22%,13%,26%,25%,2%,0%,0%,32%,0%,0%,5%
CCn1c(-c2ccncc2)nc2cnccc21 [SB-735216],19%,23%,5%,99.1%,10%,0%,16%,0%,14%,0%,16%,11%,7%,8%,0%,33%,0%,0%,0%,0%
CNc1nccc(-c2c(-c3ccc(F)cc3)ncn2CCCN2CCOCC2)n1 [SB-222516],12%,14%,0%,0%,0%,0%,0%,21%,25%,17%,0%,0%,8%,0%,0%,30%,8%,7%,1%,0%
Cl.c1ccc(Cn2ccc3cc(Nc4ncnc5ccccc45)ccc32)cc1 [GW275568],5%,7%,1%,40%,0%,0%,0%,10%,20%,4%,6%,4%,18%,33%,100%,29%,88%,0%,0%,4%
Cl.O=S(=O)(c1cccc(F)c1)c1ccc(Nc2ncnc3cc(Br)sc23)cc1Cl [GSK306886],0%,9%,9%,14%,19%,0%,16%,2%,2%,10%,42%,19%,17%,0%,98.7%,0%,43%,0%,0%,10%
COc1ccc(NC(=O)c2ccc(-c3cc(-c4nnc(C)o4)ccc3C)cc2)cc1 [GW595885],0%,8%,7%,0%,7%,0%,0%,0%,6%,0%,10%,13%,6%,0%,18%,0%,7%,0%,0%,0%
CC(=O)Nc1n[nH]c2ncc(-c3ccccc3)cc12 [SB-548492],0%,17%,0%,2%,8%,15%,29%,0%,32%,15%,0%,16%,14%,36%,0%,0%,29%,12%,11%,1%
C[C@@H]1CCN(C(=O)CO)C[C@@H]1N(C)c1ncnc2[nH]ccc12,5%,8%,0%,0%,0%,2%,0%,0%,0%,9%,0%,0%,0%,17%,19%,0%,11%,0%,0%,14%
